The structures appear in SMILES notation. Results filed as inconclusive are left out. A call without a number means that no potency is given here. Activity calls are given as the source filed them. Calls follow the shape of the full dose curve.

The assay deals with Atrial natriuretic peptide receptor 1 (Homo sapiens) (UniProt P16066). In words: Natriuretic polypeptide receptor (hNpr1) antagonism - Pilot CMLD screen (AID 1347052). Conditions: HEK293 hNpr1 GloSensor cGMP luminescence, ANP-stimulated; series mostly up to 9.22 µM. The protocol: In order to identify small molecular compounds that inhibit the hNpr1 receptor we developed a high-throughput assay to measure inhibition of the guanylate cyclase activity of the receptor. cGMP production was measured using a circular permutated Firefly luciferase (FLuc) enzyme functionally linked to the cGMP binding domain of human phosphodiesterase 5 (GloSensor technology pGS-40F, (Fan, F. et al. 2008). The cGMP-sensor was expressed in human embryonic kidney 293 (HEK-293) cells and FLuc activity was measured after stimulation with hNrp agonist peptide. hNrp agonists activates the receptor's associated guanylyl cyclase (GC) domain producing cGMP which then binds to the GloSensor resulting in FLuc activation, the enzymatic activity of which can be measured as bioluminescence with addition of luciferin substrate.
Chain of Atrial natriuretic peptide receptor 1 (Homo sapiens) (P16066 whole entry, looked up, the tested form may be a part): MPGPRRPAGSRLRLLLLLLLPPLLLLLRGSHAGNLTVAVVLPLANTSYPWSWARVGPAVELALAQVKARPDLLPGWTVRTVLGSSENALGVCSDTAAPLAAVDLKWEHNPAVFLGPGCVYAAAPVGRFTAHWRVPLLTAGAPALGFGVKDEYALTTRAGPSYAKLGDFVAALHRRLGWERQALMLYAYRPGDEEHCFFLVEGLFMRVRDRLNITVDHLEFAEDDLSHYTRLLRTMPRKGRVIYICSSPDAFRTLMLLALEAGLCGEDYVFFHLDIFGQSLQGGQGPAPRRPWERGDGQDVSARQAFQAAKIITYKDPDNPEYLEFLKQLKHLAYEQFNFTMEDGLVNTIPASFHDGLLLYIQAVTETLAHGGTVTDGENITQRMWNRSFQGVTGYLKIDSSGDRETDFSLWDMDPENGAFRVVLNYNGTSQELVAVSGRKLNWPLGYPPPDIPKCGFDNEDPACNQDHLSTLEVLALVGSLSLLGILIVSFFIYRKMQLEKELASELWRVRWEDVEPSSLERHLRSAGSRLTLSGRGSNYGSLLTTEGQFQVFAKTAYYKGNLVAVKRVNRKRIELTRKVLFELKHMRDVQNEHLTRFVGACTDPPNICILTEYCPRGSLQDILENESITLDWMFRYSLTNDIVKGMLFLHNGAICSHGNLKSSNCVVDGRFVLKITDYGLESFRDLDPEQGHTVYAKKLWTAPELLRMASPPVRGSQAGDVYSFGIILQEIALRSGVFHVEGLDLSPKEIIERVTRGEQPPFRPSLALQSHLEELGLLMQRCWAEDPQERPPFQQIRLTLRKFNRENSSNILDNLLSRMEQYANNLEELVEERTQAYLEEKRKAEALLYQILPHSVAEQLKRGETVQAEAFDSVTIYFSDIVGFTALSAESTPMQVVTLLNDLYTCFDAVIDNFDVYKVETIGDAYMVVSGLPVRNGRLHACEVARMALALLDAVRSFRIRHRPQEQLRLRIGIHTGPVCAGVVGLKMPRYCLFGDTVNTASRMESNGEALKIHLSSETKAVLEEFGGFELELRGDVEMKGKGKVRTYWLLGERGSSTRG
This assay was initially piloted by testing with a small library of specialty compounds.
PROTOCOL TABLES (as described by Inglese J, Shamu CE and Guy RK. 2007)
SEQUENCE No. (e.g., 1, 2, 3, etc.); […] (e.g., Cells, Incubation, Reagent, etc.); VALUE and DESCRIPTION.
1. Cells. Seed 1500 HEK293 cGMP-sensor cells expressing hNpr1 per well in 4uL into Greiner 1536-well white/solid bottom high base, tissue culture-treated plates.
2. Incubation. Incubate plated cells at 37C in 5% CO2, 95% RH overnight.
3. Reagent. Add 1uL per well GloSensor reagent from Promega (2% final concentration) or CO2 independent media vehicle control to respective columns of Greiner 1536-well plates.
4. Incubation. Incubate plated cells at room temperature for 2 h, protect from light.
5. Compounds. Library compounds and A-71915 control added at 23 nL per well, transferred by Pin Tool.
6. Incubation. Incubate plated cells for 30 min. at room temperature, protect from light.
7. Detector. GloSensor baseline pre-read luminescence measured using CCD-based camera (Viewlux).
8. Compound. Add 1uL of hNppA peptide to 0.1 nM final concentration to stimulate hNpr1 or CO2 independent media as vehicle control.
9. Incubation. Incubate treated cells at room temperature for 20 min., protect from light.
10. Detector. GloSensor post-hNppA luminescence measured using CCD-based camera (Viewlux).
NOTES (numbers refer to Sequence numbers above)
1. HEK293 cells expressing hNpr1 and GIP/pGS-40F grown to 85-95% confluence (48-72 h) in T175 culture flasks (CO2 independent media supplemented with 10% FBS, 1% Pen/Strep antibiotics and 1 ug/mL puromycin). Trypsinize and harvest cells from T175 culture flasks and filter through 40 um cell strainer. Cells counted with Invitrogen Countess (30,000,000 - 50,000,000 cells/flask). Cells diluted to a final concentration of 375 cells/uL in CO2 independent media and a Millipore multidrop used to dispense 1500 cells per well (4uL/well) into 13 1536-well Greiner White/Solid bottom, high base tissue-culture treated (TC) plates and one Aurora 1536-well Black/Clear bottom, low base, TC plate (for visual inspection of cell health throughout the duration of the assay).
2. Cells incubated overnight at ambient temperature, 24 h. at 37C in 95% RH incubator protected from light, covered with metal lid with gas-exchange holes.
3. Prepare GloSensor Reagent (Promega): Reconstitute GloSensor luciferase substrate by adding 8.2mL Hepes buffer to 250mg substrate, mix well, protect from light and stored at -80C. Prepare a fresh 12% GloSensor solution in CO2 independent supplemented plating media (see above). Mix well and store at ambient temperature, protected from light. 1uL 12% GloSensor Luciferase Reagent added (2% final concentration) to respective columns of 13 x 1536-well Greiner plate with BioRaptr, 1uL CO2 independent plating media added to respective columns as vehicle control with BioRaptr.
4. Cells incubated for 2 h. at ambient temperature, protected from light with metal lid with gas-exchange holes.
5. A-71915 stock solution prepared (10 mM in DMSO). […]
For `COc1ccc(OC[C@H]2CN3[C@H](c4ccc(Br)cc4)[C@H](C)CC[C@H]3C(=O)O2)cc1`, the Potency result is “inactive”. `COC(=O)[C@@]1(C=C2c3ccc(F)cc3[C@@H](OC)[C@@H]2C)[C@@H]2OCCC[C@@H]21`: the Potency result is “inactive”. For `COc1ccc(COC(=O)NN=C2C[C@@H](O)[C@@H](O)[C@@H]3[C@H]4C(=O)N(C5CCCCC5)C(=O)[C@@H]4CC[C@H]23)cc1`, the Potency entry was “inactive”. Turning to `COCCN1C(=O)NC(c2ccccc2)C(C(=O)OC)=C1C` (stereo not given), the Potency result is “inactive”. Turning to `COC(=O)C1=C(C)N(Cc2ccccc2)C(=NCCc2ccccn2)NC1c1cccc(F)c1` (stereo not given), the Potency entry is “inactive”. Turning to `C=CCOC(=O)N[C@H](c1ccc2ccccc2c1)[C@H](C)C=CCC(=O)OC`, the Potency result is “inactive”. With `C=C(C)C(=O)OC[C@H]1CN2[C@H](c3ccc(Br)cc3)[C@H](C)CC[C@H]2C(=O)O1`, the Potency result was “inactive”. As for `Oc1ccc2c(c1-c1c(O)c(Br)cc3c1CCCC3)CCCC2`, the Potency result is “inactive”. Turning to `CCCC[C@H]1CN2[C@H](c3ccc(Br)cc3)[C@H](C)CC[C@H]2C(=O)O1`, the Potency entry was “inactive”.

Take `COc1ccc2c(c1)O[C@H](c1ccc3c(c1)OCO3)[C@@H](OC(=O)Nc1cc(OC)c(OC)c(OC)c1)C2=O`: the Potency result was “inactive”. On to `COC(=O)C1=C(C)N(CC#C[Si](C)(C)C)C(=O)N(C(C)=O)C1c1ccccc1` (stereo not given), for which the Potency result is “inactive”. Consider `COC(=O)N1C(C=CC=Cc2ccc(OC)cc2)=Cc2ccccc2C1CC(C)=O` (stereo not given), for which the Potency entry is “inactive”. For `C=CCOC(=O)C(C(C)=O)[C@@H](NC(=O)OC)c1cccc(C)c1` (stereo not given in full) the value was “inactive”; for `COC(=O)C1=C(C(=O)OC)[C@@H]2Nc3ccccc3[C@@]23C[C@@H](C(=O)OC)N(C(=O)N2CCNC2=O)C3=N1`, “inactive”; for `C=CCNC(=O)N1CCc2nc(-c3ccccc3)c3c(c2C1)CO[C@@H](C)C3`, “inactive”. On to `COC(=O)CC=C[C@@H](C)[C@@H](C=NOCC[C@@H]1C=C[C@H](OC(C)=O)[C@@H](COC(C)=O)O1)NS(=O)(=O)c1ccc(C)cc1`, for which the Potency entry was “inactive”. For `COC[C@H]1O[C@H](c2ccccc2)C=C[C@H]1OCC=C(C)C`, the Potency entry was “inactive”. Turning to `COC(=O)C1=C(C)N(Cc2ccccc2)C(=NCC2CC2)NC1c1ccccc1` (stereo not given), the Potency result was “inactive”.

In the case of `COC(=O)c1ccc(CN2C(=O)[C@]3(O[C@H](C)CC4=CCCC43)c3c(Br)cccc32)cc1` (stereo not given in full), the Potency result was “inactive”. In the case of `COCCN1C(=O)C2=C(C1=O)C1N(C)c3ccccc3[C@@]13C[C@@H](CO)N(S(=O)(=O)c1ccc(OC)cc1)C3=N2` (stereo not given in full), the Potency result is “inactive”.

On to `COC(=O)C1=C(C)N(Cc2ccccc2)C(=NCc2cc(OC)c(OC)c(OC)c2)NC1c1cccc(F)c1` (stereo not given), for which the Potency result was “inactive”. For `C[C@@H]1C[C@](C)(C(=O)c2ccc3c(c2)OCO3)C=C1c1ccc2c(c1)OCO2`, the Potency result is “inactive”. With `C[C@@H]1C[C@H]2[C@@H](Cc3ccccc3)C(=O)N3[C@@H](C[C@@H](C)[C@@H]3c3ccccc3)[C@@H](Cc3ccccc3)C(=O)N2[C@H]1c1ccccc1`, the Potency result was “inactive”. In the case of `COC(=O)N1C2CC3(C)C=C(C)OC1(C)C3c1ccccc12` (stereo not given), the Potency result is “inactive”. For `CC(Nc1oc(-c2ccccc2)nc1-c1cccc2ccccc12)c1ccccc1` (stereo not given) the value was “inactive”; for `COC1=C[C@H](C(=O)NCc2ccccn2)[C@H](C)[C@@H](c2ccccc2)CC1=O`, “inactive”; for `COC(=O)C12C[C@H](C)C3C(C)C(c4ccccc4C31)N2C(=O)C(F)(F)F` (stereo not given in full), “inactive”. As for `COC(=O)[C@H]1[C@@H](c2cccc(C(F)(F)F)c2)NC(=O)N(Cc2ccccc2)[C@@H]1C`, the Potency result is “inactive”.

For the molecule `C[C@H]1[C@H](N=[N+]=[N-])[C@H](O)CCO[C@@H]1c1ccccc1`, the Potency entry is “inactive”.

For `CC1(C)O[C@H]2O[C@H]([C@H](O)CON=C3[C@H]4CCn5c(=O)n(-c6ccccc6)c(=O)n5[C@@H]4[C@H](O)[C@@H]4O[C@H]34)[C@H](O)[C@@H]2O1`, the Potency result was “inactive”. In the case of `CCc1cc2c(nc1CC)CCN(CCC(C)=NOC[C@@H](C)[C@H](OCc1ccccc1)C(C)C)C2`, the Potency result was “inactive”. For the molecule `COC(=O)C1=C[C@H]([C@@H](C)[C@H](OC)c2ccccc2Br)[C@H]2c3ccccc3O[C@@H]12`, the Potency result is “inactive”. As for `Cc1cc2c(c(=O)o1)[C@H]1O[C@](c3ccsc3)(Cc3ccccc31)O2`, the Potency result is “inactive”. Take `COc1cccc([C@@H]2[C@H](C)C[C@H]3CC(=O)N4[C@H](CC(=O)N32)C[C@@H](C)[C@@H]4c2cccc(OC)c2)c1`: the Potency entry is “inactive”.

Turning to `C[C@H]1COc2c(N3CCN(C)CC3)c(F)cc3c(=O)c(C(=O)NCc4ccco4)cn1c23`, the Potency result is “inactive”.

For the molecule `CC1(OC(=O)c2cccs2)C(=O)C=C2C=C(c3ccsc3)OC=C2C1=O` (stereo not given), the Potency result is “inactive”. Regarding `CC1(OC(=O)C2CCCC2)C(=O)C=C2C=C(c3ccsc3)N(CC3CC3)C=C2C1=O` (stereo not given), the Potency result was “inactive”. As for `CC1=CC[C@@H](COc2ccccc2)O[C@@]2(C1)C(=O)N(Cc1ccc(Br)cc1)c1ccccc12`, the Potency result is “inactive”.

With `CCOC(=O)C1=CN(CCCc2cn(Cc3ccccc3)nn2)C(=O)NC1c1ccccc1` (stereo not given), the Potency entry is “inactive”. In the case of `CCN1C(=S)NC(c2cccs2)C(C(=O)OC)=C1C` (stereo not given), the Potency result was “inactive”.

The values above are taken from PubChem BioAssay (NCATS).
